# High-throughput results from PubChem BioAssay.
# A selection follows.
# aSyn 5UTR act: Activators working through SNCA 5'UTR binding (MLPCN); activity score, % (tested at 7.5 µM), hits read low; AID 1814; hit rate 7.1% among 300,000; alpha-synuclein 5'UTR reporter, activators screen; in the data active means activity score below about -60%
# Hits are given with their value; - = inactive.
SMILES,aSyn 5UTR act
CC(=O)c1ccc(NC(=O)C2CCN(S(=O)(=O)c3cccs3)CC2)cc1,-79.9
CN1CCN(C2=C(Cl)C(=O)N(CCc3ccccc3)C2=O)CC1,-112
Nc1c(C(=O)Nc2ccc3c(c2)OCCO3)nnn1Cc1ccc(Cl)cc1,-212
Cc1ccc(C(=O)/C=C/Nc2ccccn2)cc1,-
CC(=O)Oc1ccc2cc(-c3ccccc3)c(=O)oc2c1,-163
CCOC(=O)c1ccc(NC(=O)N(CC)CC)cc1,-114.7
CC(C)Oc1cc(O)c2c(=O)c(-c3ccc(O)cc3)coc2c1,-138
COc1cc2[nH]c(-c3ccc(C)cc3)cc(=O)c2cc1OC,-75
O=C(N/N=C\c1cc2c(cc1Cl)OCO2)c1cccs1,-67
COc1ccc(NC(=O)Nc2nnc(-c3ccccc3F)s2)cc1,-134
O=C(CCc1nnc(C2CCCCC2)o1)N1CCN(c2ccccc2F)CC1,-112
N/C(=N\OC(=O)c1ccc(Cl)cc1[N+](=O)[O-])c1cccnc1,-104
COc1cc(C=O)c(Br)cc1OCc1ccc(C)cc1,-204.0
c1ccc2c(SCc3cn4ccccc4n3)nncc2c1,-70
Cc1c(C(=O)NCc2ccccn2)oc2ccccc12,-137.9
Cc1ccc(CSc2nc3ccccc3cc2C=O)cc1,-
COC(=O)c1sccc1NC(=O)c1ccc(C(C)C)cc1,-87
O=C(NC1=NCCS1)c1ccc(Cl)cc1,-180.5
CSc1cccc(NC(=O)c2cccc3cccnc23)c1,-134
COc1cccc(-c2nc(-c3ccc(NC(=O)c4cccnc4)cc3)no2)c1,-106
CCCNC(=O)c1cc(Cl)c(NC(=O)C2=CSCCO2)cc1OC,-135.9
COc1ccc(Nc2oc(-c3cccs3)nc2C#N)cc1,-171
Brc1ccc2oc3c(N4CCOCC4)ncnc3c2c1,-157.5
CCOC(=O)c1ccc(S(=O)(=O)NCCN(CC)CC)cc1,-
COc1cccc(NC(=O)Nc2cc(C)on2)c1,-93
SMILES,aSyn 5UTR act
CCc1ccc(NC(=S)Nc2cccc3cnccc23)cc1,-87.4
CSc1nnc(-c2ccc(Cl)cc2Cl)o1,-120.4
O=C(Nc1ccc2oc(-c3ccccc3)nc2c1)c1ccccc1F,-257
O=C(Nc1nc2ccccc2[nH]1)c1ccccc1[N+](=O)[O-],-118
CCOC(=O)C(=CNc1ccc2c(c1)CCN2C(C)=O)C(=O)OCC,-78
CCCS(=O)(=O)N1CCC(C(=O)NC2CCC(C)CC2)CC1 (centres undefined),-64.0
O=C(Nc1ccc2c(c1)CCC2)Nc1ccccc1Cl,-110
O=C(CSc1nnc(-c2ccccc2)o1)N1CCCCC1,-74.3
COc1ccc(C(=O)Nc2cc(C)c(NC(=O)c3ccccn3)cn2)cc1,-78
CC1=C(CC(=O)c2ccc(Cl)cc2)C(=O)c2ccccc2C1=O,-70.0
COCCNC(=O)/C(C#N)=C/c1ccc(OCc2ccccc2)cc1,-141
Clc1ccc(-c2cnc(Oc3ccccc3)nc2)cc1,-215.6
CCc1cc2c(SCC(=O)c3ccccc3)ncnc2s1,-122
CCCCOc1ccc(C(=O)N2CCCCCC2)cc1,-80
CCN(CC)C(=S)SCC(=O)c1ccccc1,-165
O=C1c2ccccc2C(=O)N1CCSc1ccccc1,-190.6
O=C1CCC/C(=N/NC(=O)c2sc3ccccc3c2Cl)C1,-89.7
O=C(OCC(=O)N1CCOCC1)c1ccccc1Cc1ccccc1,-183
N#C/C(=C\c1ccc(N2CCOCC2)cc1)c1ccccc1,-132
Oc1ccc(Br)cc1-c1cc(-c2ccccc2F)[nH]n1,-74
N=C1C(c2nc3ccccc3[nH]2)=C(O)CN1c1ccc(F)cc1,-65
Cc1ccc(CSc2nnc(SCC(=O)N/N=C/c3c(C)nn(-c4ccccc4)c3C)s2)cc1,-115
O=c1[nH]c(SCc2ccc(Cl)cc2)nc2[nH]ncc12,-69.6
C=CCSc1nnc(-c2sc(-c3ccccc3)nc2C)n1C,-63.8
Cc1ccc(OC(=O)c2oc3ccc(F)cc3c2C)c(C)c1,-112
SMILES,aSyn 5UTR act
COc1ccc(CNc2ncc(-c3ccc(F)cc3)n2C)c2ccccc12,-
O=C(NC1CCCCCC1)c1cccs1,-81.1
O=C(O)CCCC(=O)Nc1ccc(OCc2nc3ccccc3s2)cc1,-67
CCCNC(=O)c1cc(-c2ccco2)on1,-335
O=C(Nc1cccnc1)Nc1ccc(Br)cc1Cl,-68
CCc1cccc(NC(=O)Nc2ccc3c(c2)OCO3)c1,-65
Cc1nc2nc(-c3ccccc3)nn2c(C)c1C,-105
O=C(Cc1ccccc1)n1nc(-c2ccco2)nc1SCc1ccccc1,-70.8
COc1ccc(C(=O)Nc2ccc(C)cn2)c(OC)c1,-
O=C(NCCc1ccccc1F)c1ccc2c(c1)OCCO2,-
CCOc1ccc(/C=C2\CCc3ccccc3C2=O)cc1,-170.2
CCN(CC)S(=O)(=O)c1cccc(C(=O)NCCc2ccccc2)c1,-159
COc1ccc(C/C(C)=N/NC(=S)Nc2ccccc2F)cc1,-151.8
Oc1csc(Cc2nc(-c3ccc(-c4ccccc4)cc3)cs2)n1,-112.3
O=C(Nc1ccc(Br)cc1)c1ccc2ncsc2c1,-128
NS(=O)(=O)c1ccc(N/N=C/C=C/c2ccccc2[N+](=O)[O-])cc1,-177
Cc1csc(NC(=O)c2cccc(C)c2C)n1,-155
C/C(=N/NC(=O)c1cccs1)c1ccc(N2CCOCC2)cc1,-66
COc1cccc(-c2noc(-c3cccnc3)n2)c1,-152
CC(=O)Nc1cccc(C(=O)/C=C/c2ccc(/C=C/C(=O)c3cccc(NC(C)=O)c3)cc2)c1,-129
Cc1cccc(N2CCN(C(=O)CN3C(=O)C4CC=CCC4C3=O)CC2)c1C (centres undefined),-113
N#C/C(=C\c1ccc(Sc2ccccc2)o1)c1nc2ccccc2[nH]1,-219.2
CCO[C@H]1OC(C(=O)NCc2nc3ccccc3[nH]2)=C[C@@H](C2CC2)[C@@H]1CCCO,-
Nc1ccc2oc3ncccc3c(=O)c2c1,-97.5
COc1cc(/C=N/NC(=O)c2cccc(C)c2)ccc1OCC(=O)Nc1ccccc1,-128
SMILES,aSyn 5UTR act
N/C(=N\OC(=O)c1cc(Cl)ccc1Cl)c1cccnc1,-131
O=C(N/N=C/c1ccc2c(c1)OCO2)C(=O)Nc1ccccc1,-84
c1ccc2[nH]c(CSc3nc4ccccc4s3)nc2c1,-111.6
O=C1NCCN/C1=C\C(=O)c1ccc(F)cc1,-81.3
COc1cc(Cl)c(C)cc1NC(=O)c1cccc(OC)c1OC,-137
O=C(c1cc2cc(Br)ccc2o1)N1CCOCC1,-85
Cc1cc(C)nc(NC(=O)c2ccc3c(c2)OCO3)c1,-94
CCOc1ccccc1C1CC(=O)Nc2cc3c(cc21)OCCO3 (centres undefined),-
Cc1c(C)c2ccc(OCC(=O)c3ccccc3)cc2oc1=O,-80
CSc1ccccc1OCc1cc(C(=O)N(C)CC2COCCO2)no1 (centres undefined),-82.6
Cc1ccc(C)c(C(=O)CSc2nnnn2C(C)C)c1,-65
CC(Cc1ccccc1)NC(=O)c1cc2ccccc2o1 (centres undefined),-162.1
O=C(Nc1ccc(-c2noc(-c3cccs3)n2)cc1)c1cccnc1,-94
COc1cc(OC)cc(C(=O)NC(=S)NNC(=O)c2cnccn2)c1,-
C/C=C/C(=O)OCC(=O)Nc1nc2ccc(C)cc2s1,-74
O=C(C1COc2ccccc2O1)N1CCc2ccccc21 (centres undefined),-106.4
O=C(COc1ccccc1[N+](=O)[O-])N/N=C/c1cccc(OC(=O)c2ccc3c(c2)OCO3)c1,-157
CCCN(CCC)c1ccc(/C=C/c2ccc3cc(OCC)ccc3n2)cc1,-112
